Source: PubChem BioAssay (NCI)
Compounds without any hit were thinned out: in the full panel of roughly 79,000, 15% have a hit. Unmarked numbers belong to inactive results. Activity calls are given as the source filed them. No stated cut-off is given here; in the data, active means growth inhibition above about 70%; inactive means the rest.

assay: NCI Yeast Anticancer Drug Screen. Data for the mlh1 rad18 strain (AID 175); details: S. cerevisiae mlh1 rad18 strain growth inhibition; at 50.0 µM (retest, dose inferred, filed as 5.0); hits give high values
Procedure, shortened: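 Cells of a genetically altered yeast strain, deficient in DNA damage repair, were treated with compound. Their growth was then compared with that of vehicle-treated cultures to give inhibition.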

Row | SMILES | growth inhibition
1 | COc1ccc(N=Cc2cc(Br)cc(Br)c2O)cc1.COc1ccc(N=Cc2cc(Br)cc(Br)c2O)cc1.[Co] | 78% (active)
2 | O=C(/C=C/C(=O)N1CCCC1)N1CCCC1 | -2%
3 | O=S(c1ccccc1)c1c(Cl)c(Cl)nc(Cl)c1Cl (stereo not drawn) | 99% (active)
4 | CSc1nc(N)c2cnn(C3OC(CO)C(O)C3O)c2n1 (stereo not drawn) | -12%
5 | COc1cccc(C=O)c1O | 66%
6 | Cn1c(=O)c2c(ncn2CCCCOc2ccc3c(c2)[n+]([O-])nc(N)[n+]3[O-])n(C)c1=O | 82% (active)
7 | Cn1ncc2c(Nc3cccc(Cl)c3)nc(Nc3cccc(Cl)c3)nc21 | 97% (active)
8 | Cc1cc(C)n2nc(N)c(C#N)c2c1C#N | 7%
9 | COc1ccc(C2c3cc4c(cc3OC(O)C2C)OCO4)cc1 (stereo not drawn) | 74% (active)
10 | Nc1ccccc1[S][Sn]([c]1ccccc1)([c]1ccccc1)[c]1ccccc1 | 99% (active)
11 | Cn1c(Sc2ccc(-c3cccnc3)n2C)ccc1-c1cccnc1 | 95% (active)
12 | Nc1nnc(-c2cc(=O)c3cc(Cl)ccc3o2)s1 | 10%
13 | COc1ccc(CNc2nc3cc(C(F)(F)F)ccc3nc2C)cc1OC | 18%
14 | CC(=O)OCC1CC2OC2CC1C (stereo not drawn) | -26%
15 | CCCCN(CCCC)CC(O)c1cc(-c2ccc(Cl)cc2)nc2cc(C)ccc12 (stereo not drawn) | 98% (active)
16 | NC(=S)n1nc(-c2ccccc2)c(N=Nc2ccccc2Cl)c1-c1ccccc1 | 71% (active)
17 | CCCCCCCCCCCCN(CCO)CCO | 91% (active)
18 | CC(C)CCSc1ncnc2nc[nH]c12 | 6%
